# In the library only some 9.2% were active in any assay of this set; here they are far more common.
# SMN2 splice up = qHTS Assay for Enhancers of SMN2 Splice Variant Expression. HEK293 SMN2-luciferase splicing reporter, luminescence, 30-36 h. Potency, µM (top dose mostly 46.1 µM), without a hit: at the highest dose activity change, positive = activation, hits mostly activators. actives 2.8% (n = 210,000). AID 1458, 2008; further: % of control where 0% means no effect; nearly all actives have a fitted effect of over 55% in size
#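 qHTS luciferase splicing reporter: luminescence rises when SMN2 exon 7 is included in transfected HEK293 cells. Compound exposure lasted 30-36 h at 37C, with 4.5 mM final sodium butyrate as control, followed by a ONE-Glo read.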
# Rab9 prom act = qHTS Assay for Rab9 Promoter Activators. AID 485297, 2010. actives 2.8% (n = 320,000). Huh7 Rab9 promoter-luciferase reporter, luminescence, 24 h. Potency, µM (highest dose often 9.22 µM), without a hit: at the highest dose activation, negative = inhibition, usual class: activators; further: % of control where 0% means no effect; nearly all actives have a fitted effect of over 60% in size
#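 Huh7 reporter line, Rab9 promoter upstream of luciferase. Compound exposure 24 h at 37 °C in reduced-serum medium with 10% FBS. Read-out: luminescence.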
# ELG1 DNA repair = qHTS screen for small molecules that inhibit ELG1-dependent DNA repair in human embryonic kidney (HEK293T) cells expressing luciferase-tagged ELG1; HEK293T ELG1-luciferase reporter, luminescence, 16 h; DNA damage induced by 5-fluorouridine; Potency, µM (doses to about 46.1 µM), for inactives: at the top dose activity change, negative = inhibition, actives largely listed as inhibitors; actives 2.3% (n = 330,000); AID 504467, 2011; further: on the % scale 0 is the no-effect control and ±100 the full control effect; nearly all actives have a fitted effect of over 55% in size
#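 Quantitative HTS, concentration-response format. 2,000 cells/well co-treated with 5-fluorouridine and compound, 16 hr in 5% CO2 at 37 °C; ONE-Glo luminescence read after 30 min.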
# NPC1 prom act = qHTS Assay for NPC1 Promoter Activators | Huh7 NPC1 promoter luciferase reporter, 24 h | Potency, µM (doses to about 9.22 µM), for the others: top-dose activation, most hits filed as activators | actives 2.4% (n = 320,000); further: % of control where 0% means no effect; nearly all actives have a fitted effect of over 60% in size
#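 Stable NPC1-promoter luciferase Huh7 line; cpd (DMSO) 24 h, 37 °C, 5% CO2; Amplite luciferase reagent 10 min RT; luminescence readout. qHTS format.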
# ELG1 genotoxic = qHTS screen for small molecules that induce genotoxicity in human embryonic kidney (HEK293T) cells expressing luciferase-tagged ELG1. HEK293T ELG1-luciferase reporter, luminescence, 16 h. actives 1.3% (n = 330,000). Potency, µM (series often up to 46 µM), for inactives: at the highest dose activity change, positive = activation, actives largely listed as activators; further: % of control where 0% means no effect; nearly all actives have a fitted effect of over 60% in size
#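 Screening used a luciferase reporter fused to human ELG1 in HEK293T cells. Luminescence was read on a CCD plate imager after 16 hr exposure and 30 min ONE-Glo incubation.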
# FLuc modulator = qHTS profiling assay for firefly luciferase inhibitor/activator using purifed enzyme and Km concentrations of substrates (counterscreen for miR-21 project); Luciferin 4-monooxygenase (Photinus pyralis), P08659; purified FLuc, Km substrates, luminescence inhibition; Potency, µM (top dose mostly 57.5 µM), for inactives: at the highest dose activity change, negative = inhibition, hits mostly inhibitors; actives 6.9% (n = 360,000); AID 588342, 2011;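 further: plate controls were vehicle for no effect and reference inhibitor for full effect; nearly all actives have a fitted effect of over 55% in size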
# Target sequence (P08659 whole entry, looked up): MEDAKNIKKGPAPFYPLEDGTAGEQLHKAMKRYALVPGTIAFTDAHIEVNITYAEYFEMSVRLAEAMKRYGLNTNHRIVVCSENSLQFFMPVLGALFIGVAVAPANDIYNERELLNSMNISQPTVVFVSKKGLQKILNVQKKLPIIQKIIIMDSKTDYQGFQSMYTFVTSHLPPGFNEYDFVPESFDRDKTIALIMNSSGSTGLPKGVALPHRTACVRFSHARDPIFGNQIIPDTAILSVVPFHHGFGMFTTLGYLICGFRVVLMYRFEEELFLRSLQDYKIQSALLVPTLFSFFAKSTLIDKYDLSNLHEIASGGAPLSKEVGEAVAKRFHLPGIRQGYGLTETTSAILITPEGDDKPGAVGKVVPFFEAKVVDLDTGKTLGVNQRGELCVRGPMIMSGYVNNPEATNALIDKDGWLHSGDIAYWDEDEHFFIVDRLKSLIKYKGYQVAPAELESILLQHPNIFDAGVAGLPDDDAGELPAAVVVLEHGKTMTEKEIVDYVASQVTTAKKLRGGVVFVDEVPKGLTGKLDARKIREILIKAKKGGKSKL
#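 Purified P. pyralis luciferase (10nM final) with 10uM D-luciferin and 10uM ATP (Km levels) in 50mM Tris acetate pH 7.5, 10mM Mg acetate, 0.01% Tween-20, 0.05% BSA; qHTS 6-point titration, ~60 µM downward; luminescence read.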
# An asterisk follows results filed as active; ? = inconclusive; / = not tested or not shown; [ ] = remark or other dose. The call rests on the fitted dose curve; in most records, active means well fitted curve in the direction sought with a large enough effect; inconclusive means small, poorly fitted or top-dose-only effect, or another doubt; inactive means no such curve, though single readings can be large; an effect the other way counts as inactive or inconclusive. Potency means the concentration at half of the fitted maximal effect.
SMILES,SMN2 splice up,Rab9 prom act,ELG1 DNA repair,NPC1 prom act,ELG1 genotoxic,FLuc modulator
Cc1ccc(-c2nc3cnccn3c2Nc2ccc3c(c2)OCO3)cc1,-2.0%,2.4%,?,2.0%,-4.5%,?
Cc1nc(NC(=O)c2ccco2)sc1-c1csc(Nc2ccc(Cl)cc2Cl)n1,-2.2%,-2.1%,13µM*,-1.7%,-6.8%,?
O=C(Cc1cccs1)Nc1nnc(SCc2ccc(Br)cc2)s1,-3.0%,-1.1%,?,-1.0%,3.4%,16.9µM*
CC(=O)OCCN1CCN(C(=O)CN2C(=O)NC(c3ccccc3)(c3ccccc3)C2=O)CC1,/,0.0%,9.0%,2.1%,-1.0%,-1.3%
CC(=O)Nc1ccc(NC(=O)c2ccco2)cc1,17.8µM*,?,?,21.8%,?,?
Cc1ccc(CNC(=O)c2nccnc2C(=O)O)cc1,/,10.4%,14.2%,-2.1%,-0.2%,-0.8%
Cc1ccc(/C=N/Nc2ccc(Cl)nn2)cc1,/,3.16µM*,?,1.78µM*,?,?
Cc1ccc(OCc2cc(C(=O)N3CCN(C4CCCCC4)CC3)no2)cc1C,/,29.0%,?,25.0%,2.3%[9.26 µM],?
CN(Cc1nc(-c2ccc(Cl)cc2)no1)S(=O)(=O)c1ccccc1,-2.8%,/,/,/,/,-16.7%
CCOC(=O)CN1C(=O)N[C@@H](c2ccccc2)[C@H](C(=O)OC)[C@H]1C,-0.3%[9.22 µM],/,/,/,/,/
Cc1ccc(-n2c(C)cc(/C=N/NC(=O)c3ccncc3)c2C)cc1,-26.7%,3.7%,2.1%,1.1%,?,5.36µM*
O=C(Sc1cccc2cccnc12)c1ccc(F)cc1,-64.5%,-46.8%,?,-49.3%,?,-19.9%
CC1=C(C(=O)Nc2cccc(C(F)(F)F)c2)C(c2ccccc2)n2ncnc2N1 (stereo not drawn),/,/,/,/,/,3.7%
CCNC(=S)N(Cc1ccco1)Cc1cc2cc3c(cc2[nH]c1=O)OCCO3,2.2%,-0.5%,?,7.6%,1.2%,-1.4%
CCC1CCCCN1C(=S)NC(=O)c1cc(Br)ccc1Cl (stereo not drawn),/,-5.3%,-13.6%,-1.4%,-6.2%,0.0%
CCOc1ccc(CNC(=O)c2cccn2-c2nnc(N3CCCCC3)s2)cc1OC,/,/,/,/,/,-9.4%
CC1(C)Cc2c(c(N3CCOCC3)nc3sc(-c4ccc(C(=O)O)o4)c(N)c23)CO1,8.1%,-7.4%,2.59µM*,1.2%,-6.0%,-1.5%
Cc1cc(=S)nc(-c2ccccn2)[nH]1,/,-0.7%,?,0.0%,2.8%,-3.0%
COc1cccc(N/N=C/c2cccc(Br)c2O)c1,/,?,?,?,?,6.75µM*
O=C(OC1CCc2ccccc2C1=O)c1ccccc1O (stereo not drawn),4.9%,-5.2%,-2.7%,-3.7%,-32.1%,12µM*
Cn1c(/C=C/c2cccc(Br)c2)nc2ccccc2c1=O,/,-5.2%[1.84 µM],12.0%,27.8%,0.8%,15.1µM*
C=CC[C@H](CC(=O)N[C@H](CO)Cc1ccccc1)C(=O)N[C@@H](COC(=O)[C@@H](CC=C)CC(=O)OC(C)(C)C)Cc1c[nH]c2ccccc12,/,/,?,/,-6.0%,/
COc1ccccc1N1CCN(c2ccnc3cc(Cl)ccc23)CC1,/,-24.6%,?,-31.8%,-18.1%,-2.8%
O=Cc1sc(Nc2ccccc2)nc1Cl,-17.0%,1.7%,-4.8%,-2.3%,-3.5%,?
COc1ccccc1NC(=S)N(Cc1ccco1)Cc1cc2cccc(C)c2[nH]c1=O,-0.4%[1.84 µM],-4.2%,16.4µM*,-5.0%,-6.5%,-1.2%
SMILES,SMN2 splice up,Rab9 prom act,ELG1 DNA repair,NPC1 prom act,ELG1 genotoxic,FLuc modulator
Cc1ccn2c(Nc3ccc4c(c3)OCO4)c(-c3ccc(N(C)C)cc3)nc2c1,15.8µM*,/,/,/,/,?
CN(C(=O)CCc1nnc(-c2ccc(-c3ccccc3)cc2)o1)C1CCOCC1,/,21.0%,?,21.1%,-7.1%,16.9µM*
O=C(NCC(c1ccco1)N1CCc2ccccc2C1)c1ccc(F)cc1 (stereo not drawn),/,-3.2%,-0.9%,-4.5%,0.2%,-0.1%
O=C(c1cccc(N2C(=O)C3C4C=CC(C4)C3C2=O)c1)N1CCN(c2ccc(F)cc2)CC1 (stereo not drawn),/,-7.9%,?,2.0%,-6.0%,0.3%
CCOC(=O)c1c(C)[nH]c(C(=O)OCCOc2ccc(Cl)cc2)c1C,14.6%,10.0%,?,17.3%,?,-16.6%
Cn1c(NCc2ccccc2F)nc2ccccc21,12.6µM*,/,/,/,/,16.9µM*
CC1(C)Cc2c(C#N)c(NCCN3CCOCC3)nc(-c3ccccc3)c2CO1,/,-0.1%,8.2µM*,1.2%,0.4%,-0.9%
CC(=O)c1cccc(OCc2cc(C(=O)N3C[C@H]4CC[C@H]3C4)no2)c1,/,2µM*,?,2.51µM*,?,9.53µM*
CC(=O)Nc1ccc(NC(=O)c2oc3cc(C)c(C)cc3c2C)cc1,-15.4%,-4.7%,-0.7%,-0.8%,?,-4.5%
COc1ccc(/C=N/c2c(-c3ccco3)nc3ccccn23)cc1OC,-4.7%,?,?,?,16.2%,0.426µM*
CN1CCN(c2ccc(NC(=O)c3ccc([N+](=O)[O-])o3)cc2Cl)CC1,/,?,?,?,?,9.53µM*
COc1ccc2nc(NC(=O)CSc3nc(C)cc(C)n3)sc2c1,-24.0%,-0.6%,?,-0.7%,-4.2%,-20.0%
Fc1ccc2c(Cl)c(-c3nnc(-c4cccs4)o3)sc2c1,4.47µM*,0.562µM*,?,1.41µM*,0.651µM*,0.19µM*
O=C(Nc1nc(-c2ccccn2)cs1)c1ccc([N+](=O)[O-])o1,/,-31.5%,?,0.7%,5.9%,?
CCOC(=O)c1c(S(=O)(=O)N2CCCC(C(=O)N3CCN(c4cccc(C)c4C)CC3)C2)c(C)n(C)c1C (stereo not drawn),/,/,/,/,/,-3.5%
COc1ccc(-c2ccc(-c3noc(-c4ccco4)n3)c(OC)n2)cc1,?,?,?,24.9%,17.1%,-14.4%
O=C(OCC(=O)N1CCc2ccccc21)c1ccccc1F,/,3.9%,17.3%,2.5%,11.9%,4.78µM*
COC(=O)c1nn(-c2ccc3c(c2)OCO3)cc1O,?,19.9%,?,?,?,10.7µM*
C=CCn1c(C)cc(C(=O)COC(=O)[C@@H](NC(=O)c2ccccc2Cl)C(C)C)c1C,-2.1%,?,?,?,?,0.151µM*
CCc1ccc(OC(=O)/C=C/c2ccco2)cc1,/,12.1%,?,16.3%,4.3%,0.849µM*
